Assay results taken from ChEMBL document CHEMBL3988442, “University of Dundee, Small-Polar-MMV Screening Library” (2021).
In all, about 48,000 compounds went through this assay and about 13,000 (27%) showed an effect of 50% or more. The list shows a part of the results.

tested on: Wolbachia pipientis; experiment: Anti-Wolbachia Cell-Based Screen; format: functional; set-up: scale not given: in the data most compounds retested in dose-response had high values; conditions: 5 µM

SMILES | Percent Effect
CCOc1ccc(-n2nc(C)c(CC(C)=O)c2C)cc1C(N)=O | -4.424%
CC(=O)N1CCCC(c2nccnc2Nc2nc(C)cc(C)n2)C1 (centres undefined) | 92.16%
CN1CCc2ccc(NCc3cscn3)cc2C1=O | 26.59%
OC1(Cn2ccc3ncccc32)CCN(Cc2cccs2)CC1 | 107.1%
O=C(O)C(F)(F)F.O=C(c1cnccn1)N1CCOCC2(CCN(C3CCOCC3)C2)C1 (centres undefined) | 8.846%
O=C(NCC1CC1)[C@H]1CN(Cc2nccs2)C[C@H]2OCC[C@@H]12.O=C(O)C(F)(F)F | -15.61%
CC1(c2ccccc2)CCC(=O)N(CCN2CCCOC2=O)C1 (centres undefined) | -2.659%
COC(=O)c1cc(NC(=O)NCC2CCS(=O)(=O)C2)ccc1Cl (centres undefined) | -31.29%
O=C(NCCN1CCOCC1)Nc1cc(F)ccc1-n1cccn1 | -8.933%
COC(=O)CN(Cc1ccccc1C)C(=O)COCC1CC1 | 5.451%
CC(=O)N1CCOC(c2cncc(CCC(N)=O)n2)C1 (centres undefined) | 132.1%
N[C@H]1CN(C(=O)c2ccc(CO)cc2)C[C@@H]1C1CC1 | -11.41%
CN1C(=O)C2(CCN(S(C)(=O)=O)CC2)c2cc(F)ccc21.Cl | -38.1%
CCc1noc(CNc2cccc(C(=O)N3CCSCC3)c2)n1 | 10.06%
COc1ccc(CN(C)C(=O)CSc2nnc(N)s2)c(OC)c1OC | 2.435%
COCc1noc(-c2ccc(N(C)Cc3cc(C)no3)nc2)n1 | -6.826%
Cc1ccc(CC(=O)NCCCNS(C)(=O)=O)cc1 | 4.317%
COc1ccc(CN2CCc3c(CNC(=O)CC#N)nn(C)c3C2)cc1.O=C(O)C(F)(F)F.O=C(O)C(F)(F)F | 8.44%
CC(C)c1cc(CNC(=O)N2CCC(Cc3cnn(C)c3)C2)on1 (centres undefined) | 2.959%
CCCNCc1cn(Cc2ccccc2)nc1-c1cccnc1.Cl | -0.3485%

SMILES | Percent Effect
CCCN(C(=O)c1cnc(C)cn1)c1nc2c(s1)CCc1c-2cnn1C | 90.09%
Cl.Cl.FC(F)(F)c1cccc(-c2c[nH]c(C3CCCN3)n2)c1 (centres undefined) | -28.55%
CC(C(=O)N1CCC(c2[nH]ncc2-c2ccccc2)CC1)n1cncn1 (centres undefined) | 96.41%
CCN(CC)C(=O)CN(C)CCn1nc2ccccn2c1=O | 106.3%
CC(=O)c1cccc(NC(=O)Cn2cnc(-c3cccs3)cc2=O)c1 | 8.004%
CCn1ccnc1CN1CCCN(C(=O)c2cc(Cl)c[nH]2)CC1 | -1.253%
CC(CCn1cccn1)NCc1n[nH]c2c1CCCCC2 (centres undefined) | -18.85%
O=c1n(Cc2ccc(C(F)(F)F)cc2)nc2ncccn12 | 133.4%
Cc1nnsc1C(=O)N1CCN(C(=O)C2CCC2)[C@@H]2CS(=O)(=O)C[C@@H]21 | 2.369%
c1ccc(-c2nnn3c2COC(CNCc2ccccn2)C3)cc1 (centres undefined) | -8.365%
Cc1occc1C(=O)NCC(=O)NCCOc1cccc(Cl)c1 | 23.6%
c1cncc(-c2c[nH]c([C@@H]3COCCN3Cc3ccncc3)n2)c1 | -1.952%
CN1[C@H](Cn2cncn2)C[C@@H]2CN(Cc3ccsc3)CC[C@@H]21.O=C(O)C(F)(F)F.O=C(O)C(F)(F)F | -21.59%
Cc1ccoc1C(=O)N1CC[C@H]2OCC[C@@]2(COCc2ccncc2)C1 | -2.681%
O=C(CCNc1ncccn1)NCc1ccc(Br)s1 | 9.501%
CC(=O)N(C)Cc1ccccc1NCc1c(C)noc1C | 25.91%
Cn1cccc(NC(=O)NCc2cccc(CO)c2)c1=O | -1.059%
Cc1cn2c(n1)C(CNCc1cnn3ccccc13)CCC2 (centres undefined) | 10.2%
COCc1ncc(-c2nccn2CCn2cnnc2)cn1 | 95.42%
Cc1cc(NC(=O)NCC(c2ccccc2)N2CCOCC2)n(C)n1 (centres undefined) | 108.2%

SMILES | Percent Effect
Cn1cc(N2CCN(c3ccc(C#N)cc3Br)CC2=O)cn1 | -23.45%
COc1ccc(CN2CCO[C@@H]3C[C@@H](C(=O)NC(C)C)C[C@H]32)cc1.O=C(O)C(F)(F)F | -0.6614%
Cc1cccc(S(=O)(=O)NCC(C)N2CCN(C)CC2)c1Cl (centres undefined) | -7.911%
COc1ccccc1C(=O)Nc1cc(CC(C)C)nn1C | 100.2%
O=C(O)C(F)(F)F.O=C(O)C(F)(F)F.O=C(c1ccc(F)cc1)N1CCN2C[C@H](Oc3cccnc3)C[C@H]2C1 | -2.866%
Cc1ccc(N2CCCC(NCc3ccc(Cl)o3)C2)nn1 (centres undefined) | 93.48%
Cc1ccc(F)c(N2CCCC(NS(=O)(=O)CCCF)C2=O)c1 (centres undefined) | -1.757%
Fc1cnc(N2CCCn3c(nnc3Cn3ccnc3)C2)nc1.O=C(O)C(F)(F)F | -11.56%
c1nnc(Nc2cncc(C3CCCN3CC3CC3)n2)s1 (centres undefined) | 143.4%
N#Cc1ccc(OCCOc2ccccc2C(=O)N2CCOCC2)cc1 | 2.422%
Cc1nn(C)c(C)c1NC(=O)CN1CCc2c(nc(C3CC3)n2C)C1 | -19.95%
Cc1nc(C2CCN(C(=O)c3cnc(N(C)C)nc3)CC2)c2sccn12 | 121.8%
CN1C[C@@H](C(=O)NC(C)(C)C)[C@@]2(COc3ccc(F)cc3C2=O)C1 | 107.1%
Cc1cccc(-c2ccc(C(=O)NCC(C)(C)C(N)=O)c(=O)[nH]2)c1 | 6.298%
Cc1ccc2oc(=O)n(CCC(=O)N3CCC4(CN(C)C(=O)O4)C3)c2c1 (centres undefined) | 2.838%
COc1ccc(S(=O)(=O)NC(=O)c2ccccc2F)cc1OC | -11%
CCS(=O)(=O)N1CCC(c2nc3ccc(-c4ccccc4)cn3n2)CC1 | -9.682%
CCC[C@@H]1CN(C(=O)c2cc(-c3cccs3)n(C)n2)C[C@H]1N(C)C | 95.7%
COc1ccc(CN(C)c2nc3c(cnn3C)c(=O)[nH]2)c(OC)c1 | -2.005%
